From PubChem BioAssay
“And” between values parts separate entries of the source, which are not always exact repeats. Identical values can stand only once. The source made the active and inactive calls.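 Rule for the calls, unless noted: active = normalized viability below 100% at a tested concentration; inactive = the rest.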

Experiments:
[1] = Wnt pathway potentiators raising nuclear beta-catenin – imaging, WNT3A-conditioned medium, mouse C2C12, NPC library, primary screen (AID 1117326; in the data active = nuclear beta-catenin stimulation mostly above about 4.2%, no sharp cut-off; inactive = mostly below about 10%); settings: stronger effect = higher value
[2] = stimulators of insulin release from INS-1E, primary screen, cell-based, 5 mM glucose, NPC library (AID 1117329;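 active = compound raises insulin release from rat beta cells at 5 mM glucose, no numeric limit stated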); settings: rat INS-1E insulin secretion, at 10 µM, stronger effect = higher value
[3] = growth inhibition of GSK3B-pretreated HCT116 cells – cell-based, CellTiter-Glo, 0.2 to 20 µM (AID 1117336;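 active = compounds lowering colon cancer cell viability after pretreatment blocking the GSK3B kinase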); settings: HCT116 viability after GSK3B inhibitor, at 20 µM, stronger effect = higher value
[4] = inhibition of endothelial tube formation, primary screen, imaging, VEGF stimulated, CD31 staining, tube area, NPC library (AID 1117340;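 active = compound that reduces growth-factor-driven endothelial tube area in a mixed cell culture, no cutoff stated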); settings: VEGF-stimulated ADSC/ECFC co-culture, at 10 µM, stronger effect = higher value
[5] = GLP1 release stimulators, primary, NCI-H716, NPC library (AID 1117341;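 active = compound raises GLP1 secretion from the human gut endocrine cells, with no numeric limit stated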); settings: NCI-H716 cells, at 10 µM, stronger effect = higher value
[6] = HCT116 colon cancer cell growth inhibition, primary screen, CellTiter-Glo luminescence, NPC library (AID 1117342;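 active = compounds that lower survival of HCT116 colon cancer cells in the luminescence readout, no numeric limit stated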); settings: at 20 µM (top of the series)
[7] = reduced SW480 viability measured with CellTiter-Glo, NPC library, primary (AID 1117343;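 active = compounds that lower viability of the colon cancer cells in the luminescence readout, with no numeric limit stated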); settings: CellTiter-Glo luminescence; at 20 µM (top of the series) unless noted
[8] = NPC library primary testing for decreased DLD-1 cell viability via CellTiter-Glo (AID 1117346;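 active = compounds that lower survival of DLD-1 colon cancer cells in the luminescence readout, no cutoff given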); settings: DLD-1 viability, CellTiter-Glo luminescence; at 20 µM (top of the series)
[9] = EMT-state selective cytotoxicity in co-culture – imaging, PC-3E GFP, TEM4-18 mCherry, primary screen (AID 1345086;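 active = compounds killing one labelled cell type while sparing the other, by normalised counts and ratio limits, not self-fluorescent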;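 for all read-outs here: cells exposed to compound for 72 h before imaging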;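 for red/green cell ratio (normalised): normalised mesenchymal count divided by normalised epithelial count so high means epithelial killing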); settings: PC-3E GFP / TEM4-18 mCherry co-culture, imaging cell counts, at 1 µM; for red/green cell ratio (normalised): actives lie on both sides, counts scaled to control wells, 1 = unselective
[10] = viability loss with induced miR-34 in A549 – imaging, A549 dox-inducible miR-34, nuclei and caspase counts, primary screen (AID 1347080;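 active = compounds whose cell count with miR-34 switched on is under 0.7 times the count with it off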); settings: A549 miR-34 inducible, Hoechst nuclei count, 48 h
[11] = molecular target: NAD(+) hydrolase SARM1 (Homo sapiens) (UniProt Q6SZW1); test: blocking NAD cleavage by SARM1 SAM-TIR – cell lysate, NAD-Glo luminescence (AID 1508614;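 active = compound whose remaining NAD level is above about 45 nM, limit read from the data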;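 note: higher remaining NAD means stronger inhibition of SARM1 NADase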); settings: SAM-TIR HEK293T lysate NADase, at 1 µM, stronger effect = higher value
Chain of NAD(+) hydrolase SARM1 (Homo sapiens) (Q6SZW1 whole entry, looked up): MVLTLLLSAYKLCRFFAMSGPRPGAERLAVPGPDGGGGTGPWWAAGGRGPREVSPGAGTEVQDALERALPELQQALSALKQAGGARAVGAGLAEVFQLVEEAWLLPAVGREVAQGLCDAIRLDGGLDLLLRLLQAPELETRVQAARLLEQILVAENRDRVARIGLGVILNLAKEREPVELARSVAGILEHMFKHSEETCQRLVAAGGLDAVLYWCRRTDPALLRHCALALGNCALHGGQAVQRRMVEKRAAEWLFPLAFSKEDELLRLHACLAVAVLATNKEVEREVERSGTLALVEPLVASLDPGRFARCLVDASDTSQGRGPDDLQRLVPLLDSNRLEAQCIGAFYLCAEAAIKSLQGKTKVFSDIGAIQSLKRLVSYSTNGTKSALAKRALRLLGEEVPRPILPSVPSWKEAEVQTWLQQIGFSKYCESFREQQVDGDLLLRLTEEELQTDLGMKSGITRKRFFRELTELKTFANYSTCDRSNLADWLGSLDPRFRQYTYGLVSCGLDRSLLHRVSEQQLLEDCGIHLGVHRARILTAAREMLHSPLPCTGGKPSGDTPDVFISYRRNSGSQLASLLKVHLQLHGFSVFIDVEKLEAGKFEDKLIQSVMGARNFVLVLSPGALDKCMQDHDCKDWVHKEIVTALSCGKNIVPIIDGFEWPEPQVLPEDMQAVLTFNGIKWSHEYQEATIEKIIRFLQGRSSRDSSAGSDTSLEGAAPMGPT

[12] = compounds altering viability of human ES cells (AID 493140; call rule not given here;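 note: cells exposed to compounds for four days before counting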); settings: human embryonic stem cell survival screen; stronger effect = higher value
[13] = P. berghei load reduction in hepatocytes – cell-based, HepG2, luciferase luminescence, HepG2 viability, primary screen (AID 624349; in the data active = parasite load remaining mostly below about 12%, no sharp cut-off; inactive = mostly above about 10%;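 note: 100% = mean of DMSO negative control wells on the same plate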); settings: P. berghei liver stage in HepG2, luciferase luminescence, concentration not given here; parasite load remaining: stronger effect = lower value; viability: measured here: HepG2 viability without parasites
[14] = MELAS cybrid and Rieske KO viability enhancers – cell-based, MELAS cybrids, Rieske KO mouse fibroblasts, CellTiter-Glo, primary screen (AID 1508586;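 active = mean z-score across replicates of 1.96 or higher in either the MELAS or the Rieske mutant cell line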;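 note: z relative to plate mean and SD of compound and empty wells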); settings: low glucose
[15] = drug combination growth inhibition, ovarian cancer – cell-based, oncology-focused library, rucaparib conditional, profiling panel (AID 1508598); settings: patient-derived ovarian cancer cells, CellTiter-Glo viability, 144 h, stronger effect = lower value
[16] = measured here: epithelial PC-3E GFP cell survival
[17] = measured here: mesenchymal TEM4-18 mCherry cell survival
[18] = stronger effect = lower value, cell number ratio, induced over uninduced
[19] = measured here: relative caspase fold change +Dox/-Dox
[20] = measured here: total cells with miR-34 induction, stronger effect = lower value
[21] = measured here: total cells without miR-34 induction
[22] = MELAS cybrid survival, CellTiter-Glo 48 h, stronger effect = higher value
[23] = Rieske KO mouse fibroblast survival, CellTiter-Glo 72 h

O=[N+]([O-])c1ccc(O)c2ncccc12
inactive: insulin secretion stimulation [2] -1.1% | GLP1 secretion stimulation [5] -11.4% | red/green cell ratio (normalised) [9] 0.89 | fold change [10, 18] 0.979 | remaining NAD [11] 10 nM
1.9%: nuclear beta-catenin stimulation ([1]; stimulation, at 2 µM)
active: nuclear beta-catenin stimulation ([1]; at 10 µM) 45.6% | viability decrease [3] 95.8% | tube area decrease [4] 102% | inhibition of viability [6] 76.5% | viability decrease (inhibition) [7] 112% | viability decrease (inhibition) [8] 80.7%
2460: cell count [10, 21]
0.972: fold change [10, 19]
0.95: normalised cell number [9, 17]
1.07: normalised cell number [9, 16]
2410: cell count [10, 20]

CNCCCC1c2ccccc2C=Cc2ccccc21
1.04: normalised cell number [9, 17]
-0.441: z-score [14, 23]
inactive: survival [12] 0.667 | parasite load remaining [13] 64.9% and 67.7% | nuclear beta-catenin stimulation ([1]; at 10 µM) 2% | insulin secretion stimulation [2] 1.7% | viability decrease [3] -46.9% | GLP1 secretion stimulation [5] 6.8% | inhibition of viability [6] 39.3% | viability decrease (inhibition) [8] 30.3% | red/green cell ratio (normalised) [9] 1.06 | fold change [10, 18] 1.12 and 0.946 and 0.93 | z-score [14, 22] -0.141 | remaining NAD [11] 10 nM
0.5%: nuclear beta-catenin stimulation ([1]; stimulation, at 2 µM)
active: tube area decrease [4] 40.6% | viability decrease (inhibition) [7] 87.8%
1.27 and 1.04 and 5.53: fold change [10, 19]
0.98: normalised cell number [9, 16]
6500 and 6350 and 11800: cell count [10, 20]
5820 and 6720 and 12700: cell count [10, 21]
77.6% and 100%: viability [13]

CN(N=O)C(=O)N[C@@H]1[C@@H](O)[C@H](O)[C@@H](CO)O[C@@H]1O
1.08: normalised cell number [9, 17]
inactive: parasite load remaining [13] 90.3% and 138% and 42.6% | nuclear beta-catenin stimulation ([1]; at 10 µM) 0.9% | insulin secretion stimulation [2] 0.5% | viability decrease [3] -5.6% | tube area decrease [4] 10.3% | GLP1 secretion stimulation [5] 0.8% | inhibition of viability [6] -6.13% | viability decrease (inhibition) [7] 42% | viability decrease (inhibition) [8] -37.7% | red/green cell ratio (normalised) [9] 1.14 | fold change [10, 18] 0.837 and 0.877 | z-score [14, 22] 0.426 | viability ([15]; at 0.000305 µM, OCI-C5x cells, with rucaparib 10 µM, 100% = cells with rucaparib alone) 107% | viability ([15]; at 0.000305 µM, OCI-C5x cells, without rucaparib) 111% | viability ([15]; at 0.000305 µM, OCI-P5x cells, with rucaparib 20 µM, 100% = cells with rucaparib alone) 108% | viability ([15]; at 0.000305 µM, OCI-P5x cells, without rucaparib) 121% | viability ([15]; at 0.00122 µM, OCI-C5x cells, with rucaparib 10 µM, 100% = cells with rucaparib alone) 110% | viability ([15]; at 0.00122 µM, OCI-C5x cells, without rucaparib) 114% | viability ([15]; at 0.00122 µM, OCI-P5x cells, with rucaparib 20 µM, 100% = cells with rucaparib alone) 101% | viability ([15]; at 0.00122 µM, OCI-P5x cells, without rucaparib) 115% | viability ([15]; at 0.00488 µM, OCI-C5x cells, with rucaparib 10 µM, 100% = cells with rucaparib alone) 102% | viability ([15]; at 0.00488 µM, OCI-C5x cells, without rucaparib) 121% | viability ([15]; at 0.00488 µM, OCI-P5x cells, without rucaparib) 113% | viability ([15]; at 0.0195 µM, OCI-C5x cells, with rucaparib 10 µM, 100% = cells with rucaparib alone) 111% | viability ([15]; at 0.0195 µM, OCI-C5x cells, without rucaparib) 114% | viability ([15]; at 0.0195 µM, OCI-P5x cells, with rucaparib 20 µM, 100% = cells with rucaparib alone) 100% | viability ([15]; at 0.0195 µM, OCI-P5x cells, without rucaparib) 116% | viability ([15]; at 0.0781 µM, OCI-C5x cells, with rucaparib 10 µM, 100% = cells with rucaparib alone) 106% | viability ([15]; at 0.0781 µM, OCI-C5x cells, without rucaparib) 122% | viability ([15]; at 0.0781 µM, OCI-P5x cells, with rucaparib 20 µM, 100% = cells with rucaparib alone) 104% | viability ([15]; at 0.0781 µM, OCI-P5x cells, without rucaparib) 112% | viability ([15]; at 0.313 µM, OCI-C5x cells, with rucaparib 10 µM, 100% = cells with rucaparib alone) 106% | viability ([15]; at 0.313 µM, OCI-C5x cells, without rucaparib) 126% | viability ([15]; at 0.313 µM, OCI-P5x cells, without rucaparib) 113% | viability ([15]; at 1.25 µM, OCI-C5x cells, without rucaparib) 109% | viability ([15]; at 1.25 µM, OCI-P5x cells, without rucaparib) 105% | viability ([15]; at 5 µM, OCI-C5x cells, with rucaparib 10 µM, 100% = cells with rucaparib alone) 103% | viability ([15]; at 5 µM, OCI-C5x cells, without rucaparib) 101%
97.3% and 74.3% and 97.4%: viability [13]
0.385: z-score [14, 23]
8550 and 11000: cell count [10, 20]
1.24 and 1.12: fold change [10, 19]
0.95: normalised cell number [9, 16]
active: viability ([15]; at 0.00488 µM, OCI-P5x cells, with rucaparib 20 µM, 100% = cells with rucaparib alone) 97.2% | viability ([15]; at 0.313 µM, OCI-P5x cells, with rucaparib 20 µM, 100% = cells with rucaparib alone) 98.9% | viability ([15]; at 1.25 µM, OCI-C5x cells, with rucaparib 10 µM, 100% = cells with rucaparib alone) 97.9% | viability ([15]; at 1.25 µM, OCI-P5x cells, with rucaparib 20 µM, 100% = cells with rucaparib alone) 87.8% | viability ([15]; at 5 µM, OCI-P5x cells, with rucaparib 20 µM, 100% = cells with rucaparib alone) 87.3% | viability ([15]; at 5 µM, OCI-P5x cells, without rucaparib) 98.1%
10200 and 12600: cell count [10, 21]
2.9%: nuclear beta-catenin stimulation ([1]; stimulation, at 2 µM)
